Measurements published in PubChem BioAssay AID651907 (Vanderbilt Specialized Chemistry Center, 2012).
Calls of active or inactive are those of the source. No rule for the calls is given here.

Target: Histone deacetylase 7 (Homo sapiens) (UniProt Q8WUI4)
Experiment: HDAC7 deacetylase inhibition, profiling panel, selectivity assay for E-cadherin restoration project, biochemical, human (AID 651907)

Sequence of Histone deacetylase 7 (Homo sapiens) (Q8WUI4 whole entry, looked up): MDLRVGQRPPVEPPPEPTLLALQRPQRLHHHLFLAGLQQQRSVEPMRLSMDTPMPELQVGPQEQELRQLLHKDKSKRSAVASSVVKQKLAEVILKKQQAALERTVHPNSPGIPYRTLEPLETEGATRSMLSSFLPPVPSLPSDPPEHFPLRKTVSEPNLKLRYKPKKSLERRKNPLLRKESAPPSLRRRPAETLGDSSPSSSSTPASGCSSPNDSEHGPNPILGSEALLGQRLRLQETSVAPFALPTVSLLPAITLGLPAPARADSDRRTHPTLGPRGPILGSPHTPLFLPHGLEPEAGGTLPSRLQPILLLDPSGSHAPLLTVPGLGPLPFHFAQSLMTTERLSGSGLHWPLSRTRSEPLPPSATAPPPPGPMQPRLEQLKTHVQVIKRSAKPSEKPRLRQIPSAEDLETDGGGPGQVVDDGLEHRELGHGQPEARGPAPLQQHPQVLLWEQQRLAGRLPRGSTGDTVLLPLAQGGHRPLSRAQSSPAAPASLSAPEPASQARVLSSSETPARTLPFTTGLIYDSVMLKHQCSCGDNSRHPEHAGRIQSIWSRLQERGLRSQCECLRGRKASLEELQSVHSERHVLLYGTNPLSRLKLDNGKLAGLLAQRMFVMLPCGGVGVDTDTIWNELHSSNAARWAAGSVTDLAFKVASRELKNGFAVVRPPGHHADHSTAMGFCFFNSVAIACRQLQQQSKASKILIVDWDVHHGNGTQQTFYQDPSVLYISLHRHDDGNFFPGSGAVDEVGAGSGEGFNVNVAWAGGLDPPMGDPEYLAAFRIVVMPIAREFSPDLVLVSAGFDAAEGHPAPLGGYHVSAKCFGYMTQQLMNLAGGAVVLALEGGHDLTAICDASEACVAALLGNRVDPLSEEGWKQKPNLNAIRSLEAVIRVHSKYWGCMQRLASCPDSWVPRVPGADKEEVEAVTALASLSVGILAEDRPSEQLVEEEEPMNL

## O=C(NCCCNC(=O)c1ccc[nH]c1=O)c1cc(-c2ccccc2)on1
  outcome: inactive
